Measurements from PubChem BioAssay (NCI).
The panel holds about 83,000 compounds, 20% with a hit somewhere; the sample as a whole holds those more often.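 Cells were grown in 96-well plates and exposed to the test compound at a single concentration for 48 hours; results are reported as percent growth, with values below 10 considered active.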 Activity calls are given as the source filed them.

tested on: CCRF-CEM leukemia; assay: NCI-60 one-dose screen, 48 h (100 = growth as untreated, 0 = no growth, -100 = all killed); details: 10 µM unless noted

| SMILES | growth |
| --- | --- |
| O=C1CN(Cc2ccc(C(=O)NO)cc2)C(=O)[C@@H](Cc2ccccc2)N1 | 105% (inactive) |
| COc1ncc(-c2ccc3nccc(C#CCCCCC(=O)NO)c3c2)cc1NS(=O)(=O)c1ccc(F)cc1F | -8.34% (active) |
| CCCCCN(CCCCC)CCCCCCCCN1CCCc2ccccc21 | 81.7% (inactive) |
| CC1Cc2c(Cl)ncnc2N(C)c2ccc(O)cc21 (centres undefined) | 82.5% (inactive) |
| FC(F)(F)c1ccc2c(c1)Sc1ccccc1N2 | 102% (inactive) |
| Cc1ccc2c(n1)C(=O)C(Cl)=C(Nc1ccc(N3CCN(C)CC3)cc1)C2=O | -6.24% (active) |
| CCOc1cc(/C=N\NC(=O)N/N=C/c2ccc(O)c(OCC)c2)ccc1O | 16.5% (inactive) |
| C1=C[C@H]2O[C@@H]1c1ccc3[nH]ccc3c12 | 90.7% (inactive) |
| CC1(C)CC[C@]2(C(=O)O)CC[C@]3(C)[C@H](CC[C@@H]4[C@@]5(C)CCC(=O)C(C)(C)[C@@H]5CC[C@]43C)[C@H]2[C@H]1OC(=O)C(F)(F)F | -25% [100 µM] (active) |
| [2H]C1([2H])CCN(C(=O)C2CC2)c2cc(NS(=O)(=O)c3ccc(-c4cccc(C(N)=O)c4)cc3)ccc21 | 30.7% (inactive) |
| CCOC(=O)c1sc2nc(-c3cc(OC)c(OC)c(OC)c3)nc(N3CCOCC3)c2c1C | 17.1% (inactive) |
| O=C(CCN1CCCCC1)c1ccc(Cl)cc1 | 93.6% (inactive) |
| O=C1CC(C(F)(F)F)Cc2nc3ccc(Br)cc3cc21 (centres undefined) | 98.1% (inactive) |
| NC(=O)c1cccc(-c2ccc(S(=O)(=O)Nc3ccc4c(c3)N(C(=O)C3CC3)CCC4)cc2)c1 | 33.5% (inactive) |
